# An excerpt weighted towards active compounds, which were near 1.6% of everything screened.
# KCNQ2 block: inhibitors of rat KCNQ2 potassium channel | CHO-K1 KCNQ2, FluxOR thallium flux, 20 min; hits give low values | 310,000 compounds, 1.1% hits | B-score at 10 µM | O88943 | AID 2156;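 active means fluorescence ratio B-score at most minus 3 library SDs, with starting brightness B-score within 2 library SDs, cut at about -5.5 in these data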
# KCNQ2 enhance: enhances the rat KCNQ2 potassium channel; O88943; CHO-K1 KCNQ2, FluxOR thallium flux fluorescence; hits give high values; B-score at 10 µM; 310,000 compounds, 0.54% hits; AID 2239;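 active means fluorescence ratio B-score at least 3 SD of library B-scores, with initial fluorescence B-score within 3 of them, cut at about 5.3 in these data; same plate scores as AID 2156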;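 further: B-score of peak minus minimum over baseline fluorescence ratio after K+ and Tl+ stimulus; positive B-score means potentiation of KCNQ2 with more thallium influx and brighter signal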
# A number is an active result; 0 = inactive; - = no result given.
SMILES,KCNQ2 block,KCNQ2 enhance
Cn1c(SC/C=C/c2ccccc2)nnc1-c1cccs1,0,-
CC1(C)CC(NC(=O)c2ccc(Cl)c(S(=O)(=O)N(Cc3ccccc3)c3ccccc3)c2)CC(C)(C)N1,0,0
CN(C)c1ccc(-c2nc3cnccn3c2Nc2ccc3c(c2)OCCO3)cc1,-6.39,0
N#CCCN1CCN(CCC#N)CC1,0,-
O=C(Nc1ccccc1Oc1ccccc1)C1=COCCO1,0,0
CCc1cc(C(=O)OC)c(NC(=O)C2CC(=O)NN2Cc2ccccc2)s1 (configuration not stated),-5.9,0
CN1C(C(=O)Nc2cccc(O)c2)=CC(c2ccco2)=NS1(=O)=O,0,-
CCN(CC)S(=O)(=O)c1cc(-c2nnc(-c3ccc(Br)cc3)o2)ccc1Cl,-6.1,0
COc1cc2c(cc1OC)CN(CC(=O)Nc1ccc(F)cc1)C(C(=O)O)C2 (configuration not stated),0,-
O=C1NC2(Nc3ccccc31)C(=O)Nc1ccc(Br)cc12 (configuration not stated),-6.2,0
C=CCn1c(=O)c(C(=O)Nc2ccccc2O)c(O)c2ccccc21,0,-
CN(C(=O)COc1cc(=O)n(C)c2ccccc12)c1ccc(Cl)cc1,0,-
CCN(CC)c1ccc(C(=O)OCC(=O)Nc2ccccc2-c2ccccc2)cc1,-6.5,0
COc1ccc(C(=O)COC(=O)c2cc(=O)[nH]c3ccccc23)c(OC)c1,0,0
O=C1c2cccc3c([N+](=O)[O-])ccc(c23)C(=O)N1c1ccc(Cl)cn1,-7,0
CCOC(=O)CSc1nnc(CNc2cccc(Cl)c2)n1-c1ccccc1,-6.39,0
O=C(Nc1cccc(F)c1)N1CC=C(c2ccc(Cl)cc2)CC1,-6.6,0
COc1ccc(C)cc1NS(=O)(=O)c1ccc(NS(=O)(=O)c2ccc(NC(C)=O)cc2)cc1,0,0
Cc1ccc(S(=O)(=O)Nc2cccc(-n3cnnn3)c2)cc1C,0,0
CCC(C)c1ccccc1NC(=O)Cc1coc2cc3c(cc12)CCC3 (configuration not stated),0,7.7
Cc1ccc2c(c1)C(=O)CC(c1ccc3c(c1)OCCO3)O2 (configuration not stated),0,0
Cc1ccc2c(C)c(C(=O)NCCN3CCCC(O)C3)oc2c1C (configuration not stated),0,0
O=C(O)c1cc(NN=Nc2cccc([N+](=O)[O-])c2)cc([N+](=O)[O-])c1,0,0
Cc1cc(Cl)ccc1NC(=O)CSc1nnc(Cc2cccs2)n1Cc1ccco1,-6.32,0
Cc1ccsc1C(C(=O)NC(C)(C)C)N(C(=O)c1csnn1)c1ccccc1 (configuration not stated),0,0
SMILES,KCNQ2 block,KCNQ2 enhance
N=C1SCC(=O)N1c1ncc(Cc2ccc(F)cc2)s1,0,6.9
C=CCn1c(=O)c2ccc(C(=O)NCc3ccccc3)cc2n(Cc2ccc(C)cc2)c1=O,0,0
COc1ccc(Br)cc1-c1nc(C)c(C(C)=O)n1O,-7.19,0
COC(=O)C(CC(=O)c1ccc(Cl)cc1)c1ccc(C)cc1 (configuration not stated),-6.5,0
Cc1ccc(C(=O)C(C)OC(=O)Cc2c[nH]c3ccccc23)cc1 (configuration not stated),0,-
Cc1ccc2oc(=O)c3cc(C(=O)NCCCN4C(C)CCCC4C)sc3c2c1 (configuration not stated),0,0
O=C(O)CCn1nnc2ccccc21,0,-
FC(F)(F)c1nnc(Nc2ccc(Cl)cc2)s1,0,0
C/C=C(/C)C(=O)OC1c2c(ccc3ccc(=O)oc23)OC(C)(C)C1OC(=O)/C(C)=C\C (configuration not stated),-9.9,0
CCOc1ccccc1CNc1nnnn1C,0,0
COc1ccc(S(=O)(=O)N2CN3CCN(C3)C2)cc1,0,0
COC(=O)c1ccccc1NC(=O)c1ccc(COc2cc(C)cc(C)c2)o1,-6.38,0
COC(=O)c1ccc(N2CCN(C)CC2)c(NC(=O)c2sc3ccccc3c2Cl)c1,0,-
CCc1ccc(/C=C2/SC(=S)N(CCC(=O)Nc3cccnc3)C2=O)cc1,0,0
CCc1ccc(NC(=O)CSCc2nc(N)nc(Nc3ccccc3CC)n2)cc1,0,15
COC(=O)c1sc(S(=O)(=O)NCCC(=O)O)c(C(=O)OC)c1C,0,0
CCSC(=Nc1ccccc1)N1CCOCC1,0,-
COc1ccc(CN(C)C(=O)c2cnc(C)cn2)c(OC)c1OC,0,0
CC(C)c1ccc(/C=C/C(=O)N2CCCCCC2)cc1,0,-
C=CCN1C(=O)C(Cc2ccccc2)S/C1=N/N=C/c1cccs1 (configuration not stated),0,-
CCn1c(NCc2cccc(OC)c2OC)nc2ccccc21,-6.1,0
Cc1ccc(S(=O)(=O)N2CCN(Cc3ccco3)CC2)cc1C,0,-
N#Cc1ccc(CSc2nnc(COc3ccccc3)n2-c2ccccc2)cc1,-5.61,0
CCN(CC)CCNC(=O)c1ccc(NC(=O)Cc2ccsc2)cc1,0,0
COc1cccc(C(=O)Nn2c(-c3cccs3)nc3ccccc3c2=O)c1OC,-6.36,0
SMILES,KCNQ2 block,KCNQ2 enhance
CCOc1ncccc1C(=O)Nc1c(C)n(C)n(-c2ccccc2)c1=O,0,-
CC(C)(C)c1ccc(C(=O)NC(=S)Nc2nc3c(s2)CCCC3)cc1,0,8.46
Cc1ccc(C(=O)NCCOC23CC4CC(CC(C4)C2)C3)cc1,-6,0
CCC[C@@H]1C[C@@]1(CCC)[C@@H](NP(=O)(c1ccccc1)c1ccccc1)c1ccc(C(=O)OC)cc1,0,-
CC(C)CCNC(=O)C1CCN(S(=O)(=O)c2ccc3c(c2)CC(C)N3C(=O)C2CCC2)CC1 (configuration not stated),0,0
CCc1c(C)nc2cc(-c3cc(OC)cc(OC)c3)nn2c1N1CCCC1,0,0
COc1ccccc1NC(=O)CCN1C(=O)c2ccccc2S1(=O)=O,0,0
N#Cc1ccccc1Sc1ccccc1C(=O)OCC(=O)NC12CC3CC(CC(C3)C1)C2,0,6.3
CCCc1nc2sc3c(c2c(=O)n1N)CCC3,0,-
Cc1ccc(CN2CCC(C(=O)Nc3cccc(-c4cccc(F)c4)c3)CC2)o1,0,-
O=[N+]([O-])c1ccc(C[n+]2cccc3c4ccccc4ccc32)cc1,0,0
O=c1c2ccccc2ncn1-c1ccc([N+](=O)[O-])cc1Cl,0,-
CCC1=NN(C(=O)COc2ccccc2)C(O)(c2ccc(Br)cc2)C1 (configuration not stated),-5.99,0
COc1ccc(N2CCN(C(=O)CNC(=O)c3ccccc3Cl)CC2)cc1,0,-
C=CCN(C(=O)CNC(=O)c1ccco1)C(C(=O)NC1CCCCC1)c1cccnc1 (configuration not stated),0,0
Cc1ccc(NC(=S)NC(=O)c2ccc(-c3ccc(Cl)cc3)o2)c(O)c1,0,0
CCNc1ccc(Br)cc(C(=O)/C=C/c2ccc(Cl)cc2Cl)c1=O,-5.8,0
CCCc1ccc(S(=O)(=O)N2CCN(Cc3ccco3)CC2)cc1,-5.9,0
COc1ccc(NC(=O)CC2CCCC2)cc1S(=O)(=O)N1CCCCC1,0,0
O=C(COc1ccccc1)NCc1ccccc1,0,0
Cc1ccc2c(c1)-c1c(cnn1CC(=O)N1CCCN(Cc3ccccc3F)C1)CO2,-8.2,0
CC1=NN(C(=O)c2ccccc2Br)C(O)(c2ccc(Cl)cc2)C1 (configuration not stated),0,0
CCN(CC(=O)Nc1ccccc1C(F)(F)F)C(=O)c1oc2ccc(OC)cc2c1C,-6,0
CCN(CC(=O)Nc1ccc(OC)cc1)C(=O)c1oc2c(Cl)cccc2c1C,0,0
Cc1ccc(C(=O)c2ccc(C)cc2)cc1,0,-
Cc1ccccc1-n1c(SCC(=O)O)nc2sc3c(c2c1=O)CCCC3,0,-
Cc1cc(C)c(C)c(OCCNCc2ccccc2)c1,0,-
